Assay outcomes as filed in PubChem BioAssay.
ADAM17 inh – ADAM17 inhibition, QFRET primary screen; P78536; recombinant ADAM17, EDANS/DABCYL FRET peptide cleavage; inhibition, % at 6.95 µM; 370,000 compounds, 0.83% hits; AID 720648;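 active = inhibition above the mean of compounds lying between control limits plus 3 SD, set per campaign, cut at about 8.5% in these data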;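 note: 0% = DMSO-only wells as the low control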
KLK7 zymogen act – activates the human kallikrein-7 zymogen. purified proKLK7, EDANS-DABCYL substrate fluorescence; 100% is mature enzyme control, 0% vehicle. 370,000 compounds, 0.9% hits. activation, % at 7 µM. AID 652039;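 active = activation above the mean of all tested compounds plus 3 SD, computed per campaign excluding outliers beyond control limits, cut at about 13% in these data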
PLC-gamma1 inh – inhibitors of human phospholipase C gamma1; inhibition, % at 12.2 µM; 370,000 compounds, 0.84% hits; purified PLC-gamma1, fluorogenic substrate, fluorescence; P19174; in the data active = inhibition above about 9.5%
ADAM10 inh – ADAM10 inhibition, QFRET primary screen; inhibition, % at 7 µM; recombinant ADAM10, EDANS/DABCYL FRET peptide cleavage, 3 h; AID 720582; 370,000 compounds, 0.62% hits; O14672;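 active = inhibition above a per-campaign cutoff equal to the mean of compounds falling between control-based bounds plus 3 SD, cut at about 20% in these data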;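 note: 0% = DMSO wells while the 100% control is not disclosed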
PLCb3 inh – inhibitors of human phospholipase C beta3; Q01970; Purified PLC-beta3, fluorogenic substrate, fluorescence; inhibition, % at 12.2 µM; 370,000 compounds, 0.18% hits; AID 720704; in the data active = inhibition above about 11%;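 note: 0% = median of compound wells on plate and 100% = full blocker control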
ADAM10 confirm – confirmation of inhibitors of human ADAM10; shares compounds with ADAM10 inh; ADAM10 QFRET peptide cleavage, EDANS fluorescence; inhibition, % at 6.95 µM; 2,100 compounds, 1% hits;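 active = inhibition above about 20% chosen separately for each screening run, limit read from the data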;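 note: 0% = DMSO wells and 100% = marimastat wells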
ADAM17 ctr – ADAM17 inhibition, counter-screen for ADAM10 exosite hits. AID 743214. 2,100 compounds, 0.5% hits. inhibition, % at 6.95 µM. shares compounds with ADAM10 inh. ADAM17 QFRET peptide cleavage, EDANS fluorescence;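 active = mean triplicate inhibition above the solvent-only control wells' mean plus 3 SD, cut at about 12% in these data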;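 note: 0% = DMSO wells and 100% = marimastat wells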
An asterisk follows results filed as active; i = inactive; · = not tested or not shown. Compounds with a hit are over-represented: about 2.9% of the library has one in this group of screens.

SMILES	ADAM17 inh	KLK7 zymogen act	PLC-gamma1 inh	ADAM10 inh	PLCb3 inh	ADAM10 confirm	ADAM17 ctr
O=C(CSc1nnnn1-c1ccccc1)Nc1ccc(Cl)cn1	-1	0	1	-6	1	·	·
C[C@@H]1CN([C@@H](C)CO)C(=O)c2ccccc2-c2ccccc2CO[C@@H]1CN(C)Cc1ccc(Cl)c(Cl)c1	8	-1	3	22*	1	8	3
COc1cc2sc3cc(NCCCN4CCOCC4)ccc3c(=O)c2cc1OC	-295	-50	i	i	i	·	·
Cc1ccc2nc(C3CCN(S(=O)(=O)c4ccc5ccccc5c4)CC3)[nH]c2c1	6	1	4	26*	4	6	2
C=CCC[C@@H](Cc1ccc(F)cc1)C(=O)OC[C@H]1CCCN1C(=O)[C@@H](CC=C)CC(=O)N[C@H](CO)Cc1ccccc1	4	0	1	21*	0	1	1
O=C(c1cccc(-c2cccc3nccn23)c1)N1CCOCC1	-20	0	-25	-63	-37	·	·
CC1(C(=O)N2CCC(CC3CC(c4cccc(Br)c4)=NO3)(C(=O)NCC3CCCCC3)CC2)CC1 (stereo not drawn)	4	0	6	25*	6	0	3
C[C@@]12C(=O)N(c3ccc(Br)cc3)C(=O)N1[C@@H]1c3ccccc3OC[C@@H]1[C@H]2c1ccccc1	1	0	2	18	4	·	·
Cc1ccc(N2CCN(CC(O)COc3cccc4ccccc34)CC2)cc1 (stereo not drawn)	4	0	8	20*	-5	5	0
O=C(N1CCC(C(O)(c2ccccc2)c2ccccc2)CC1)n1ncc(C(O)(c2ccccc2)c2ccccc2)n1	8	·	0	15	0	·	·
CCOC(=O)N1CCN(C(=O)C[C@H]2C[C@@]3(C(=O)OC)C(=C[C@H](C4CCCC4)O[C@@H]3C)N(CCc3ccc(OC)c(OC)c3)C2=O)CC1	-3	0	-2	-2	-1	·	·
COC(=O)[C@]12C[C@H](CC(=O)N3CCN(C(=O)c4ccco4)CC3)C(=O)N(Cc3cccc4ccccc34)C1=C[C@H](C1CCCC1)O[C@@H]2C	4	0	8	21*	5	5	2
FC(F)(F)c1cccc(NC(=S)Nc2ccc(Cl)cc2Cl)c1	-4	0	2	-9	-3	·	·
CN1CCN(c2ccc3c(c2)Oc2ccccc2CN(Cc2cn(Cc4ccc(C(F)(F)F)cc4)nn2)S3(=O)=O)CC1	5	1	6	14	5	·	·
Cc1nn(-c2ccccc2)c2sc(C(=O)N3CCC4(CC3)OCCO4)cc12	-3	0	7	-18	0	·	·
CSCCC(NC(=O)c1ccccc1)C(=O)OCC(=O)Nc1ccc(C)c(Cl)c1 (stereo not drawn)	4	0	2	32*	2	6	1
CCOc1cc(CNn2cn[nH]c2=S)cc(Cl)c1OCc1ccccc1F	12*	-1	5	25*	-1	0	0
COC(=O)[C@]12C[C@H](CC(=O)NCc3cccc(C(F)(F)F)c3)C(=O)N(Cc3ccc(Cl)cc3Cl)C1=C[C@H](C(C)C)O[C@@H]2C1CC1	-2	0	-1	-3	0	·	·
Cn1cccc1C(=O)N1CCN(S(=O)(=O)c2cccc3ccccc23)CC1	1	0	-2	8	0	·	·
CC(O)(c1cccc(F)c1)c1nc(/C=C/c2ccccc2)cs1 (stereo not drawn)	6	0	-3	22*	0	10	3
Cc1ccc2nc3c(cc(C(=O)NC4CCS(=O)(=O)C4)n3Cc3ccccc3)c(=O)n2c1 (stereo not drawn)	-440	-65	i	i	i	·	·
Cc1[nH]c2ccccc2c1/C=N/NC(=O)c1cccc([N+](=O)[O-])c1	-3	0	1	-1	-1	·	·
CSc1ccc(CSCC(=O)N2CCN(S(=O)(=O)c3ccc(C)cc3C)CC2)cc1	5	0	-1	24*	-8	3	2
O=Cc1cnc2ccccc2c1-c1ccccc1	-3	0	-1	4	-11	·	·
COc1ccc(NC(=O)Cn2nnc(C(=O)Nc3ccc(F)c(Cl)c3)c2N)cc1OC	2	0	0	-2	-3	·	·
O=C(C[C@@H]1C/C=C\C[C@@H](Cc2ccc(F)cc2)C(=O)OC[C@H]2CCCN2C1=O)NCCO	-8	2	0	-5	-3	·	·
Cc1sc2nc(CSc3ccccc3)nc(N3CCC(C(N)=O)CC3)c2c1C	7	0	3	20*	-3	3	0
